Results: PubChem BioAssay
Values without a mark were called inactive. For some of these results: Entries with a potency or affinity are not part of this list. Activity calls are given as the source filed them. Unless noted, no rule for the calls is given here.

How the values were obtained:
[1] = antimalarial activity against Dd2 strain (AID 2302;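 active = growth inhibition above 50% at the single 2 µM test dose, taken to imply half-maximal potency below 2 µM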;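 also: 0% = DMSO untreated growth and 100% = chloroquine plus artemisinin killed control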); conditions: P. falciparum Dd2 in RBCs, LDH growth readout, 72 h; at 2 µM; active compounds read high
[2] = human hepatoma cell viability loss – ATP luminescence, cytotoxicity control for P. falciparum antimalarial project, primary screen (AID 2303;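 active = inhibition above 50%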;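 also: 0% = DMSO wells and 100% = digitonin-killed cells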); conditions: HepG2 viability, 24-48 h, at 10 µM, active compounds read high
[3] = molecular target: L-lactate dehydrogenase (Plasmodium falciparum (isolate CDC / Honduras)) (UniProt Q27743); assay: PfLDH activity inhibition – cell lysate, 3D7 strain, counter-screen for P. falciparum growth inhibition project (AID 2304);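 also: 0% = vehicle and 100% = reference inhibitor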; conditions: P. falciparum 3D7 crude extract, LDH APAD/NBT absorbance; at 2 µM; active compounds read high
[4] = inhibition of 3D7 malaria parasite growth – strain 3D7 (AID 2306);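 also: 0% = DMSO wells and 100% = chloroquine plus artemisinin control wells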; conditions: P. falciparum 3D7 erythrocytic growth, LDH absorbance, 72 h; at 2 µM; active compounds read high
[5] = molecular target: Calcium-dependent protein kinase 1 (Plasmodium falciparum (isolate 3D7)) (UniProt P62344); assay: PfCDPK1 kinase inhibitors, biochemical, TCAMS library (AID 1159585; cut-off not given, nearly all actives have IC50 up to about 0.98 µM;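 also: inhibitors leave more ATP so luminescence rises with inhibition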); conditions: recombinant PfCDPK1, Kinase-Glo ATP depletion luminescence
[6] = molecular target: Plasmodium falciparum protein kinase 6 (PK6, PF3D7_1337100) (UniProt Q8IDW1); assay: PfPK6 kinase inhibitors, biochemical, TCAMS library (AID 1159586); conditions: recombinant PfPK6, Kinase-Glo ATP depletion luminescence
[7] = molecular target: Protein kinase 7 (PK7), Plasmodium falciparum 3D7 (PF3D7_0213400) (UniProt Q7YTF7); assay: inhibition of Plasmodium PK7 catalytic activity – biochemical, TCAMS antimalarial set, Kinase-Glo luminescence (AID 1159587); conditions: recombinant PfPK7, Kinase-Glo ATP depletion luminescence
[8] = molecular target: Calcium-dependent protein kinase 4 (Plasmodium falciparum (isolate 3D7)) (UniProt Q8IBS5); assay: PfCDPK4 kinase inhibitors, biochemical, TCAMS library (AID 1159588; cut-off not given, nearly all actives have IC50 up to about 0.91 µM); conditions: recombinant PfCDPK4, Kinase-Glo ATP depletion luminescence
Chain of Calcium-dependent protein kinase 4 (Plasmodium falciparum (isolate 3D7)) (Q8IBS5 whole entry, looked up): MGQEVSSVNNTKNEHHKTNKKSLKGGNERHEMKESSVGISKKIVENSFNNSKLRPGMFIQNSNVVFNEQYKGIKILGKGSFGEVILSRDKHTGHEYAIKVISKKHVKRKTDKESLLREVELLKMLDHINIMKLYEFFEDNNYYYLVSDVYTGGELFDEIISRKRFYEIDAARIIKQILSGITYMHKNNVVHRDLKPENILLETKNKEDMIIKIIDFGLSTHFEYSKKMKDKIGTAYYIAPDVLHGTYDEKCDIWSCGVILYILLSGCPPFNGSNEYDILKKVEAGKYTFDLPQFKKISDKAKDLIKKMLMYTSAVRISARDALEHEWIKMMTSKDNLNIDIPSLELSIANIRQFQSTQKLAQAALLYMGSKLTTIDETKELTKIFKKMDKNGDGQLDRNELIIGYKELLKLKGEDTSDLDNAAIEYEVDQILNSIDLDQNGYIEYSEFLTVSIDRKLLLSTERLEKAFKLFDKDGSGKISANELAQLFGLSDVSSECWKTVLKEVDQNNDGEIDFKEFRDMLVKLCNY

Chain of Plasmodium falciparum protein kinase 6 (PK6, PF3D7_1337100) (Q8IDW1 1-305): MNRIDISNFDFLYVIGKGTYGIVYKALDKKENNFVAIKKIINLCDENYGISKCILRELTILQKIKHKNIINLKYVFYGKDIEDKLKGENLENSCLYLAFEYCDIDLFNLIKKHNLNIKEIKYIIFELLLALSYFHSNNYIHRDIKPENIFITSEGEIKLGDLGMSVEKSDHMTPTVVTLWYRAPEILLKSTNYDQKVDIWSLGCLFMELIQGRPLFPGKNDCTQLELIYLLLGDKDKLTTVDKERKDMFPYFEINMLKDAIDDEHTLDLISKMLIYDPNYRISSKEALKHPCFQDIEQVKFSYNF
Chain of L-lactate dehydrogenase (Plasmodium falciparum (isolate CDC / Honduras)) (Q27743 whole entry, looked up): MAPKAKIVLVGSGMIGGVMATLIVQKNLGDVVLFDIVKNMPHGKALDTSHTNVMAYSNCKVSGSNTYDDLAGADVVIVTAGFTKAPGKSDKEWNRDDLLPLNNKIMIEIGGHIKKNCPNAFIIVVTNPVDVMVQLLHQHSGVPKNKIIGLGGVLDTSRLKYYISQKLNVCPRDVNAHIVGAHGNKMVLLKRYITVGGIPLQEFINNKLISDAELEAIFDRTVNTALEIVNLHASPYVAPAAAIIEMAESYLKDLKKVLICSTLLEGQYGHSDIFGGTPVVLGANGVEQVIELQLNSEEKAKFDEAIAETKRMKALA
Chain of Calcium-dependent protein kinase 1 (Plasmodium falciparum (isolate 3D7)) (P62344 whole entry, looked up): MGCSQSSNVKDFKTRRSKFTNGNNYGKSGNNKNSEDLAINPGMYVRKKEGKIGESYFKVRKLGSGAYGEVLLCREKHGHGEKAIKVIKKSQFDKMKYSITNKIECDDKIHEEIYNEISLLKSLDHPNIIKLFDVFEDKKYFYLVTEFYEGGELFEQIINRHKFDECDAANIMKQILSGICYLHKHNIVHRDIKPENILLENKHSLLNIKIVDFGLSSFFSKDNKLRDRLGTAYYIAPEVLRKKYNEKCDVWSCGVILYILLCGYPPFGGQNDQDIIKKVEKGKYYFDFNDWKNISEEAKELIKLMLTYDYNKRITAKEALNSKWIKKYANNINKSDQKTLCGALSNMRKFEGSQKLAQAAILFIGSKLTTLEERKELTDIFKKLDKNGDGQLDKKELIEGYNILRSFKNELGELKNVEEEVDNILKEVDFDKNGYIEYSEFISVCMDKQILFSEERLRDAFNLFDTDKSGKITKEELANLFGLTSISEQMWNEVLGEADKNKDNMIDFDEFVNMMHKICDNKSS
Chain of Protein kinase 7 (PK7), Plasmodium falciparum 3D7 (PF3D7_0213400) (Q7YTF7 1-343): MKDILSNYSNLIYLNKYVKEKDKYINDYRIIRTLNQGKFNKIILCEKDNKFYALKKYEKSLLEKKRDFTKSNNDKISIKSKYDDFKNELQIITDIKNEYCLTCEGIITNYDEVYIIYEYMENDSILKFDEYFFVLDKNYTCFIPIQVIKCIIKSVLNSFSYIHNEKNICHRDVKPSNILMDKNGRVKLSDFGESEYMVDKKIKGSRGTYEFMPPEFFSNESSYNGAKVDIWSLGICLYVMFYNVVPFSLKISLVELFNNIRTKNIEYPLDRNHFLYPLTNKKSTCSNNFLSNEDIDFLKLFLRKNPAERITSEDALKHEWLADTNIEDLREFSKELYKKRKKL

SMILES | growth inhibition [1] | inhibition [2] | inhibition [3] [%] | growth inhibition [4] | outcome [5] | outcome [6] | outcome [7] | outcome [8]
O=C(/C=C/c1ccc(Cl)c(Cl)c1)NC1CCC(CN2CCC(c3nc4ccc(O)cc4[nH]3)CC2)CC1 (stereo not drawn) | 84% (active) | 41% | -6 | 101% (active) | inactive | inactive | inactive | inactive
O=C(Nc1cccc(-c2nc3ccccc3[nH]2)c1)c1cccc(NC(=O)c2ccco2)c1 | 45% | 9% | 0 | 91% (active) | inactive | inactive | inactive | inactive
COc1cc2nc(N3CCC(c4ccccc4)CC3)nc(NCc3ccc(=O)[nH]c3)c2cc1OC | 58% (active) | 12% | 0 | 100% (active) | inactive | inactive | inactive | inactive
CN1CCCN(c2ccnc3cc4c(cc23)N(C(=O)c2ccc(Cl)cc2Cl)CC4)CC1 | 51% (active) | 6% | -2 | 100% (active) | inactive | inactive | inactive | inactive
O=C(Cc1ccccc1)NC(c1ccco1)c1cc(Cl)c2cccnc2c1O (stereo not drawn) | 93% (active) | 44% | -1 | 89% (active) | inactive | inactive | inactive | inactive
Cc1cc2ncn(-c3nccc(NCc4ccc(F)cc4)n3)c2cc1C | 83% (active) | 10% | -2 | 98% (active) | inactive | inactive | inactive | inactive
COc1ccc2nccc([C@@H](O)CN3CCC(NCc4ccc5c(c4)oc(=S)n5C)CC3)c2c1 | 68% (active) | 14% | -6 | 100% (active) | inactive | inactive | inactive | inactive
O=C(NCc1ccc(Cl)c(Cl)c1)c1cccc(C2CCCN(Cc3ccc4nc[nH]c4c3)C2)c1 (stereo not drawn) | 30% | 3% | 5 | 95% (active) | inactive | inactive | inactive | inactive
CCOC(=O)CCCc1cc(NC2CCN(C)CC2)nc(Nc2ccc(OC)cc2)n1 | 17% | 41% | -2 | 99% (active) | inactive | inactive | inactive | inactive
CCC(=O)N1CCc2cc(Br)cc(S(=O)(=O)N3CC(C)CC(C)C3)c21 (stereo not drawn) | 84% (active) | 5% | -3 | 85% (active) | inactive | inactive | inactive | inactive
COc1cccc(-c2cc(C(=O)Nc3cc(Oc4ccc(O)cc4)cc([N+](=O)[O-])c3)on2)c1 | 30% | 16% | 7 | 89% (active) | inactive | inactive | inactive | inactive
FC(F)(F)c1ccc2c(NN=Cc3cccc(Cl)c3)ccnc2c1 | 59% (active) | 7% | -3 | 93% (active) | inactive | inactive | inactive | inactive
O=C1CCCN1CCCNCc1ccc(-c2cccc(-c3nc4ccc(F)cc4[nH]3)c2)cc1 | 8% | 12% | -1 | 101% (active) | inactive | inactive | inactive | inactive
O=C(/C=C/c1ccc(Cl)c(Cl)c1)NCCCCCN1CCC(NC(=O)Nc2ccc(F)cc2F)CC1 | 23% | 14% | 2 | 102% (active) | inactive | inactive | inactive | inactive
Cc1nc(-c2cccc(NCc3ccccc3)c2)[nH]c1C | 48% | 16% | 1 | 101% (active) | inactive | inactive | inactive | inactive
CC(C)(C)c1ccc(CN(C[C@@H](O)CNS(=O)(=O)c2cc(Cl)cc(Cl)c2)C(C)(C)C)cc1 | 94% (active) | 74% (active) | -8 | 98% (active) | inactive | inactive | inactive | inactive
O=c1[nH]c2c(cc1CNC1CCCCC1)c(-c1cccc(F)c1)nn2-c1ccccc1 | 89% (active) | 6% | 7 | 95% (active) | inactive | inactive | inactive | inactive
O=C(Nc1ccc(OC2CCN(Cc3ccsc3)CC2)c(Cl)c1)c1cccs1 | 93% (active) | 16% | 1 | 94% (active) | inactive | inactive | inactive | inactive
CC(C)NC(C)(C)CN(Cc1ccc(-c2ccc(C(F)(F)F)cc2)cc1)C(=O)Cn1c(CCc2cccc(F)c2F)nc(=O)c2ccccc21 | 68% (active) | 44% | 3 | 94% (active) | inactive | inactive | inactive | inactive
COc1ccccc1N1CCN(CCCCNC(=O)c2ccc(NC(=O)c3ccc4ccccc4c3)cc2)CC1 | 18% | 16% | 1 | 97% (active) | inactive | inactive | inactive | inactive
CN(C)CCCNc1nccc(N(C)c2ccc(NC(=O)Nc3cc(C(F)(F)F)ccc3F)cc2)n1 | 25% | 97% (active) | 2 | 93% (active) | inactive | inactive | inactive | inactive

SMILES | growth inhibition [1] | inhibition [2] | inhibition [3] [%] | growth inhibition [4] | outcome [5] | outcome [6] | outcome [7] | outcome [8]
COc1ccc2nccc(N3CCC(SCCNCc4cc5c(cn4)OCCO5)C3)c2n1 (stereo not drawn) | 100% (active) | 30% | 2 | 101% (active) | inactive | inactive | inactive | inactive
CC(=O)Nc1ccc(C(=O)Nc2ccc(-c3cccc(-c4nc5ccc(F)cc5[nH]4)c3)cc2)cn1 | 84% (active) | 13% | -2 | 100% (active) | inactive | inactive | inactive | inactive
COc1cc(Cc2c(C)nc3nc(N)nc(N)c3c2C)c(Br)c(OC)c1OC | -2% | 44% | 0 | 93% (active) | inactive | inactive | inactive | inactive
COc1ccc2c(c1)ncn2-c1cc(OCc2ccncc2Br)c(C(N)=O)s1 | 50% (active) | 14% | -2 | 95% (active) | inactive | inactive | inactive | inactive
Cc1ccc(Nc2nc3cc(N(C)c4ccnc(Nc5cccc(CS(C)(=O)=O)c5)n4)ccc3o2)cc1 | 16% | -19% | 3 | 90% (active) | inactive | inactive | inactive | inactive
Nc1cccc(-c2ccc3ccnc(N)c3c2)c1 | 66% (active) | 30% | -7 | 91% (active) | inactive | inactive | inactive | inactive
CC(Nc1ccc2c(c1)OCCO2)C(=O)Nc1cc(C(F)(F)F)ccc1N1CCOCC1 (stereo not drawn) | 70% (active) | -6% | 1 | 98% (active) | inactive | inactive | inactive | inactive
CC(C)NCc1cccc(-c2ccc(NC(=O)c3ccc(C#N)cc3)cc2)c1 | 8% | 15% | 3 | 99% (active) | inactive | inactive | inactive | inactive
N#Cc1ccc2c(c1)CN(CCC1CCC(NC(=O)c3cc4ccccc4cc3N)CC1)CC2 (stereo not drawn) | 52% (active) | 5% | -8 | 80% (active) | inactive | inactive | inactive | inactive
O=C(NC1CC1)c1cnc(N2CCC(Cc3ccccc3)CC2)c(Cl)c1 | 96% (active) | 10% | -2 | 96% (active) | inactive | inactive | inactive | inactive
COc1cccc(COCC(O)CN(CCc2ccccn2)C(=O)c2ccccc2F)c1 (stereo not drawn) | 30% | 61% (active) | -1 | 97% (active) | inactive | inactive | inactive | inactive
COc1ccc(NC(=O)Nc2ccc(-c3ccc(-c4nc5c(C)cccc5[nH]4)s3)cc2)cc1 | 96% (active) | 74% (active) | 3 | 100% (active) | inactive | inactive | inactive | inactive
CCCNCc1ccc(-c2ccc(CN(CCOC)C(=O)CCC(=O)c3ccc(OC)c(F)c3)cc2)nc1 | 47% | 13% | -7 | 100% (active) | inactive | inactive | inactive | inactive
CC(C)(C)CNc1noc(-c2sccc2Br)n1 | 71% (active) | 4% | -7 | 82% (active) | inactive | inactive | inactive | inactive
COc1ccc(OCCCN2CCCCC2)cc1S(=O)(=O)c1ccc(OCc2ccc(C(F)(F)F)cc2)cc1 | 8% | 52% (active) | -2 | 94% (active) | inactive | inactive | inactive | inactive
N#Cc1cccc(Nc2cc(C(F)(F)F)nc(Nc3ccccc3)n2)c1 | 17% | 7% | 5 | 92% (active) | inactive | inactive | inactive | inactive
Cc1cccc2[nH]c(-c3ccc(-c4ccc(CNCC5CCCO5)cc4)cc3)nc12 (stereo not drawn) | 81% (active) | 36% | -4 | 101% (active) | inactive | inactive | inactive | inactive
CC(=O)Nc1ncc(C(=O)Nc2cccc(-c3ccc(-c4nc5c(C)cccc5[nH]4)cc3)c2)s1 | 78% (active) | 69% (active) | 3 | 101% (active) | inactive | inactive | inactive | inactive
CC(=O)Nc1ccc(CNCCc2ccc(NC(=O)c3cc(Cl)cc(Cl)c3)cc2)cc1 | 31% | 10% | -1 | 102% (active) | inactive | inactive | inactive | inactive
CCN(CC)CCCCOc1ccc2c(c1)C(=O)c1cc(OCCCCN(CC)CC)ccc1-2 | 44% | 24% | -6 | 102% (active) | inactive | inactive | inactive | inactive
